# PubChem BioAssay (EPA / NIEHS)
# Values joined by “and” are separate entries in the source; they are usually repeats but may differ in a detail not shown here. Equal values may be shown once. The source holds several records for some structures; these can differ, active in one and inactive in another. Active and inactive are the calls of the source. The calls were made as follows: active = hit-call score of the fitted dose curve at least 0.9, where 1 is the maximum; inactive = score below 0.9.
# Tests used:
# [1] = read-out: Urokinase-type plasminogen activator receptor (uPAR), PLAUR (gene 5329); assay: BSK_4H_uPAR: BioMAP Diversity Plus: 4H Assay for Urokinase-type plasminogen activator receptor (uPAR) Biomarker Activity (AID 2283030); conditions: primary human endothelial cells (HUVEC); actives raise or lower the signal
# Procedure, shortened: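 Cell-surface uPAR ELISA signal, measured 24 h after dosing human umbilical vein endothelial cells, was analyzed with bidirectional fitting relative to DMSO. Parallel SRB staining of total protein tracked overt cytotoxicity.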
# [2] = read-out: Vascular endothelial growth factor receptor 2 (Homo sapiens) (UniProt P35968); assay: BSK_4H_VEGFRII: BioMAP Diversity Plus: 4H Assay for Vascular endothelial growth factor receptor 2 (VEGFR2) Biomarker Activity (AID 2283031); conditions: primary human endothelial cells (HUVEC); actives raise or lower the signal;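 as to AC50: cell-surface VEGFR2 protein level quantified by ELISA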
# Procedure, shortened: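 ELISA read-out of VEGFRII in primary human umbilical vein endothelium, taken 24 h after chemical treatment. Responses are expressed relative to DMSO, with bidirectional fitting.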
# [3] = read-out: Human Leukocyte Antigen - DR isotype (HLADR), HLA-DRA (gene 3122); assay: BSK_BE3C_HLADR: BioMAP Diversity Plus: BE3C Assay for Human Leukocyte Antigen - DR isotype (HLADR) Biomarker Activity (AID 2283032); conditions: primary human bronchial epithelial cells; actives raise or lower the signal
# Procedure, shortened: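 Chemicals are dosed onto BE3C bronchial epithelial cultures of human origin and left 24 h. HLA-DR is then measured by ELISA, and the endpoint is fitted in both directions using DMSO as the activity baseline.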
# [4] = read-out: Vascular cell adhesion molecule 1 (VCAM1), VCAM1 (gene 7412); assay: BSK_4H_VCAM1: BioMAP Diversity Plus: 4H Assay for Vascular cell adhesion molecule 1 (VCAM1) Biomarker Activity (AID 2283033); conditions: primary human endothelial cells (HUVEC); actives raise or lower the signal;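 as to outcome: cell-surface VCAM-1 protein measured by ELISA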
# Procedure, shortened: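 Chemicals are added to primary human umbilical vein endothelial cells. After 24 h, VCAM-1 levels are measured by ELISA. Values come from bidirectional fitting referenced to DMSO.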
# [5] = read-out: Interferon-gamma inducible Protein 10 (IP10), CXCL10 (gene 3627); assay: BSK_BE3C_IP10: BioMAP Diversity Plus: BE3C Assay for Interferon-gamma inducible Protein 10 (IP10) Biomarker Activity (AID 2283034); conditions: primary human bronchial epithelial cells; actives raise or lower the signal
# Procedure, shortened: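 IP-10 quantified by ELISA serves as the endpoint. Cells: primary human bronchial epithelium, read 24 h after compound addition. Activity is derived by bidirectional fitting with DMSO as negative control.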
# [6] = read-out: Monokine induced gamma interferon (MIG), CXCL9 (gene 4283); assay: BSK_BE3C_MIG: BioMAP Diversity Plus: BE3C Assay for Monokine induced gamma interferon (MIG) Biomarker Activity (AID 2283035); conditions: primary human bronchial epithelial cells; actives raise or lower the signal;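 as to outcome: MIG protein measured by ELISA in BE3C cultures after 24 h of dosing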
# Procedure, shortened: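 ELISA quantified MIG after 24 h exposure of primary bronchial epithelial cultures, analysed in both directions relative to DMSO. Cytotoxicity tracked in parallel cultures by sulforhodamine B staining.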
# [7] = read-out: Transforming growth factor beta 1 (TGFb1), TGFB1 (gene 7040); assay: BSK_BE3C_TGFb1: BioMAP Diversity Plus: BE3C Assay for Transforming growth factor beta 1 (TGFb1) Biomarker Activity (AID 2283036;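 as to outcome: TGF-b1 protein level measured by ELISA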); conditions: primary human bronchial epithelial cells; actives raise or lower the signal
# Procedure, shortened: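 Bronchial epithelial primary cells are treated with test chemical, then TGF-b1 is quantified by ELISA after 24 hours. Values derive from bidirectional fitting against DMSO, with cytotoxicity checked by SRB staining in parallel cultures.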
# [8] = read-out: Plasminogen activator inhibitor-1 (PAI1), SERPINE1 (gene 5054); assay: BSK_BE3C_PAI1: BioMAP Diversity Plus: BE3C Assay for Plasminogen activator inhibitor-1 (PAI1) Biomarker Activity (AID 2283037); conditions: primary human bronchial epithelial cells; actives raise or lower the signal
# Procedure, shortened: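 Values derive from bidirectional fitting against DMSO baseline of PAI-1 levels, measured by ELISA in human bronchial epithelial cells 24 h after compound addition.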
# [9] = read-out: Urokinase-type plasminogen activator receptor (uPAR), PLAUR (gene 5329); assay: BSK_BE3C_uPAR: BioMAP Diversity Plus: BE3C Assay for Urokinase-type plasminogen activator receptor (uPAR) Biomarker Activity (AID 2283039); conditions: primary human bronchial epithelial cells; actives raise or lower the signal;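 as to outcome: cells exposed to compound for one day before measurement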
# Procedure, shortened: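 Steps: dose human primary bronchial epithelial cells, incubate 24 h, measure uPAR by ELISA, then fit gain- or loss-of-signal response bidirectionally relative to DMSO.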
# [10] = read-out: Interleukin-6 (IL6), IL6 (gene 3569); assay: BSK_CASM3C_IL6: BioMAP Diversity Plus: CASM3C Assay for Interleukin-6 (IL6) Biomarker Activity for (AID 2283040); conditions: primary human coronary artery smooth muscle cells; actives raise or lower the signal
# [11] = read-out: Tissue plasminogen activator (tPA), PLAT (gene 5327); assay: BSK_BE3C_tPA: BioMAP Diversity Plus: BE3C Assay for Tissue plasminogen activator (tPA) Biomarker Activity (AID 2283041); conditions: primary human bronchial epithelial cells; actives raise or lower the signal;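 as to outcome: tPA level quantified by ELISA one day after compound addition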
# Procedure, shortened: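 Gain- or loss-of-signal in tPA, measured by ELISA, derived by bidirectional fitting against DMSO. Cells: human primary bronchial epithelial; read at 24 h after chemical dosing.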
# [12] = read-out: Interleukin-8 (IL8), CXCL8 (gene 3576); assay: BSK_CASM3C_IL8: BioMAP Diversity Plus: CASM3C Assay for Interleukin-8 (IL8) Biomarker Activity (AID 2283042); conditions: primary human coronary artery smooth muscle cells; actives raise or lower the signal;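 also: IL-8 protein level quantified by ELISA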
# [13] = read-out: Human Leukocyte Antigen - DR isotype (HLADR), HLA-DRA (gene 3122); assay: BSK_CASM3C_HLADR: BioMAP Diversity Plus: CASM3C Assay for Human Leukocyte Antigen - DR isotype (HLADR) Biomarker Activity (AID 2283043); conditions: primary human coronary artery smooth muscle cells; actives raise or lower the signal;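 also: cell-surface HLA-DR protein level quantified by ELISA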
# [14] = read-out: Macrophage colony-stimulating factor (MCSF), CSF1 (gene 1435); assay: BSK_CASM3C_MCSF: BioMAP Diversity Plus: CASM3C Assay for Macrophage colony-stimulating factor (MCSF) Biomarker Activity (AID 2283044); conditions: primary human coronary artery smooth muscle cells; actives raise or lower the signal;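 also: M-CSF protein amount quantified by ELISA after 24 h exposure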
# [15] = read-out: Low-density lipoprotein receptor (LDLR), LDLR (gene 3949); assay: BSK_CASM3C_LDLR: BioMAP Diversity Plus: CASM3C Assay for Low-density lipoprotein receptor (LDLR) Biomarker Activity (AID 2283045); conditions: primary human coronary artery smooth muscle cells; actives raise or lower the signal;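 also: LDLR protein level on the cell surface quantified by ELISA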
# [16] = read-out: Monocyte Chemoattractant Protein-1 (MCP1), CCL2 (gene 6347); assay: BSK_CASM3C_MCP1: BioMAP Diversity Plus: CASM3C Assay for Monocyte Chemoattractant Protein-1 (MCP1) Biomarker Activity (AID 2283046); conditions: primary human coronary artery smooth muscle cells; actives raise or lower the signal;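 also: MCP-1 level quantified by ELISA 24 h after dosing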
# [17] = BSK_CASM3C_Proliferation: Cell Proliferation Assessment in the BioMAP Diversity Plus: CASM3C Assay (AID 2283047); conditions: primary human coronary artery smooth muscle cells;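 also: sulforhodamine B total protein stain as relative cell number at 560 nm; sub-confluent cells exposed 48 h before staining; fitted both ways against DMSO so gain or loss of cell number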
# [18] = read-out: Monokine induced gamma interferon (MIG), CXCL9 (gene 4283); assay: BSK_CASM3C_MIG: BioMAP Diversity Plus: CASM3C Assay for Monokine induced gamma interferon (MIG) Biomarker Activity (AID 2283048); conditions: primary human coronary artery smooth muscle cells; actives raise or lower the signal;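 also: MIG protein level measured by ELISA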
# [19] = read-out: serum amyloid A (SAA), SAA1 (gene 6288); assay: BSK_CASM3C_SAA: BioMAP Diversity Plus: CASM3C Assay for serum amyloid A (SAA) Biomarker Activity (AID 2283049); conditions: primary human coronary artery smooth muscle cells; actives raise or lower the signal;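 also: SAA protein level quantified by ELISA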
smiles,measurement,setting,value
CCCCC(CC)COC(=O)c1ccccc1C(=O)OCC(CC)CCCC (centres undefined),outcome,[1],inactive
same,outcome,[2],inactive
same,outcome,[3],inactive
same,outcome,[4],inactive
same,outcome,[5],inactive
same,outcome,[6],inactive
same,outcome,[7],inactive
same,outcome,[8],inactive
same,outcome,[9],inactive
same,AC50,[10],7.31 µM (active)
same,outcome,[11],inactive
same,outcome,[12],inactive
same,outcome,[13],inactive
same,outcome,[14],inactive
same,outcome,[15],inactive
same,outcome,[16],inactive
same,outcome,[17],inactive
same,outcome,[18],inactive
same,outcome,[19],inactive
Cc1cc(Cl)ccc1OCC(=O)O,outcome,[1],inactive
same,outcome,[2],inactive
same,outcome,[3],inactive
same,outcome,[4],inactive
same,outcome,[5],inactive
same,outcome,[6],inactive
same,outcome,[7],inactive
same,outcome,[8],inactive
same,outcome,[9],inactive
same,outcome,[10],inactive
same,outcome,[11],inactive
same,outcome,[12],inactive
same,outcome,[13],inactive
same,outcome,[14],inactive
same,outcome,[15],inactive
same,outcome,[16],inactive
same,outcome,[17],inactive
same,outcome,[18],inactive
same,outcome,[19],inactive
CCOc1cc(Oc2ccc(C(F)(F)F)cc2Cl)ccc1[N+](=O)[O-],outcome,[1],inactive
same,outcome,[2],inactive
same,AC50,[3],9.39 µM (active)
same,outcome,[4],inactive
same,outcome,[5],inactive
same,outcome,[6],inactive
same,outcome,[7],inactive
same,outcome,[8],inactive
same,outcome,[9],inactive
same,outcome,[10],inactive
same,outcome,[11],inactive
same,outcome,[12],inactive
same,outcome,[13],inactive
same,outcome,[14],inactive
same,outcome,[15],inactive
same,outcome,[16],inactive
same,AC50,[17],20 µM (active)
same,outcome,[18],inactive
same,outcome,[19],inactive
CCCN(CCC)c1c([N+](=O)[O-])cc(S(N)(=O)=O)cc1[N+](=O)[O-],AC50,[1],33 µM (active) [middle of 4 runs]
same,AC50,[3],35 µM (active) [middle of 4 runs]
same,AC50,[4],38.1 µM (active) [middle of 4 runs]
same,AC50,[5],36.9 µM (active) [middle of 4 runs]
same,AC50,[6],38.4 µM (active) [middle of 4 runs]
same,AC50,[7],31.3 µM (active) and 31.1 µM (active) and 36.7 µM (active)
same,AC50,[8],34.2 µM (active) [middle of 4 runs]
same,AC50,[9],38.1 µM (active) [middle of 4 runs]
same,AC50,[10],35.2 µM (active) [middle of 4 runs]
same,AC50,[11],30.3 µM (active) [middle of 4 runs]
same,AC50,[12],33.5 µM (active) [middle of 4 runs]
same,AC50,[13],34.4 µM (active) [middle of 4 runs]
same,AC50,[14],36.1 µM (active) [middle of 4 runs]
same,AC50,[15],39.7 µM (active)
same,outcome,[15],inactive
same,AC50,[16],37.1 µM (active) [middle of 4 runs]
same,AC50,[17],35.1 µM (active) [middle of 4 runs]
same,AC50,[18],34.7 µM (active) [middle of 4 runs]
same,AC50,[19],37.1 µM (active) [middle of 4 runs]
CS/C(C)=N/OC(=O)N(C)SN(C)C(=O)O/N=C(\C)SC,AC50,[1],26.8 µM (active)
same,AC50,[2],28.7 µM (active)
same,AC50,[3],30.1 µM (active)
same,AC50,[4],31.1 µM (active)
same,AC50,[5],25.9 µM (active)
same,outcome,[6],inactive
same,outcome,[7],inactive
same,outcome,[8],inactive
same,outcome,[9],inactive
same,AC50,[10],35 µM (active)
same,outcome,[11],inactive
same,AC50,[12],32.1 µM (active)
same,outcome,[13],inactive
same,AC50,[14],28.9 µM (active)
same,outcome,[15],inactive
same,AC50,[16],34.7 µM (active)
same,AC50,[17],6.19 µM (active)
same,AC50,[18],35 µM (active)
same,AC50,[19],20 µM (active)
CCOP(=S)(OCC)SCn1c(=O)oc2cc(Cl)ccc21,outcome,[1],inactive
same,outcome,[2],inactive
same,outcome,[3],inactive
same,AC50,[4],26.1 µM (active)
same,outcome,[5],inactive
same,outcome,[6],inactive
same,outcome,[7],inactive
same,outcome,[8],inactive
same,AC50,[9],147 nM (active)
same,outcome,[10],inactive
same,outcome,[11],inactive
same,AC50,[12],4.25 µM (active)
same,outcome,[13],inactive
same,outcome,[14],inactive
same,outcome,[15],inactive
same,outcome,[16],inactive
same,outcome,[17],inactive
same,outcome,[18],inactive
same,outcome,[19],inactive
